The record followed here is PubChem BioAssay (NCI).

Test systems include SK-MEL-2 melanoma; EKVX NSCLC; SN12C renal; UO-31 renal; TK-10 renal; ACHN renal; CAKI-1 renal; A498 renal; RPMI-8226 leukemia; OVCAR-8 ovarian; OVCAR-5 ovarian; OVCAR-4 ovarian; SK-OV-3 ovarian; IGROV1 ovarian; OVCAR-3 ovarian; HS 578T breast; NCI/ADR-RES ovarian; MOLT-4 leukemia; SR leukemia; CCRF-CEM leukemia.
Common to all, as to assay: NCI-60 one-dose screen, 48 h (100 = growth as untreated, 0 = no growth, -100 = all killed)
Common to all, as to conditions: 10 µM

SMILES strings stand for the structures. About 83,000 compounds went through this panel and 20% of them were active in at least one assay; those are over-represented in the sample as a whole.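 Cell lines were cultured in 96-well plates, exposed to a single compound concentration, and assessed for percent growth 48 hours later.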 Unmarked numbers belong to inactive results. The source made the active and inactive calls. The calls were made as follows: active = growth percent below 10; inactive = the rest.

Consider `COc1cc(C2CC(c3cc(Cl)c(C)cc3O)=NN2c2ccc(S(N)(=O)=O)cc2)cc(OC)c1OC` (configuration not stated), for which the growth in the assay on SK-MEL-2 melanoma was 37.7%; with EKVX NSCLC it was 16.9%; in the assay with SN12C renal, 13.7%; with UO-31 renal, 4.12% (active); in the assay on TK-10 renal, 15.3%; with ACHN renal, 3.29% (active). The growth was 11.4% with CAKI-1 renal; 43.3% in the assay with A498 renal; 11.9% in the assay on RPMI-8226 leukemia; 34.4% with OVCAR-8 ovarian; 19.4% with OVCAR-5 ovarian; 33.1% with OVCAR-4 ovarian. The growth in the assay with SK-OV-3 ovarian is 14.5%; in the assay with IGROV1 ovarian, 3.35% (active); with OVCAR-3 ovarian, 20.7%; in the assay on HS 578T breast it was 30.3%; in the assay with NCI/ADR-RES ovarian, 3.9% (active).
With `CC[C@@H](C(=O)[C@@H](C)[C@@H](O)[C@H](C)[C@@H]1O[C@@H]([C@@H](CC)C(=O)N(CC)CC)CC[C@@H]1C)C1O[C@]2(C=CC(=O)[C@]3(CC[C@@](C)([C@H]4CC[C@](O)(CC)[C@H](C)O4)O3)O2)[C@H](C)C[C@@H]1C` (some centres not stated), the growth in the assay on SK-MEL-2 melanoma was 11.4%; in the assay on EKVX NSCLC it was 19.6%; with SN12C renal, 16.8%; in the assay with UO-31 renal it was 0.811% (active); in the assay on TK-10 renal, 29.1%; in the assay with ACHN renal it was 6.1% (active). For the same compound, the growth is 7.58% (active) in the assay on CAKI-1 renal; 36.6% with A498 renal; 22.7% in the assay with MOLT-4 leukemia; 41.1% with SR leukemia; 29% in the assay on OVCAR-8 ovarian; 29.7% in the assay with OVCAR-5 ovarian. Moreover, the growth in the assay with OVCAR-4 ovarian is 34.3%; with SK-OV-3 ovarian it was 49.8%; in the assay with IGROV1 ovarian, 34.9%; in the assay on OVCAR-3 ovarian it was 21.6%; in the assay with HS 578T breast it was 28.4%; in the assay with NCI/ADR-RES ovarian, 10.5%.
Turning to `COc1ccc(-c2nn(-c3cccc(Cl)c3)cc2-c2cc(-c3ccccc3)[nH]c(=O)c2C#N)cc1`, the growth in the assay on SK-MEL-2 melanoma was 56.7%; in the assay with EKVX NSCLC, 57.2%; with SN12C renal, 67.7%; in the assay on UO-31 renal it was 24.7%; in the assay with TK-10 renal, -12.8% (active); with ACHN renal, 11%. The growth is 40.8% in the assay on CAKI-1 renal; 91.7% in the assay with CCRF-CEM leukemia; 79.6% with MOLT-4 leukemia; 64.8% in the assay with SR leukemia; 26.3% in the assay with OVCAR-8 ovarian; 94.1% in the assay on OVCAR-5 ovarian. For the same compound, the growth with OVCAR-4 ovarian was 31%; in the assay with SK-OV-3 ovarian, -47.3% (active); in the assay on IGROV1 ovarian it was 49.4%; in the assay with OVCAR-3 ovarian it was 25.8%; with HS 578T breast, 23.5%; in the assay on NCI/ADR-RES ovarian, 37.8%.
As for `CC(C)(C)OC(=O)CN1CCc2c(sc3ncnc(N/N=C/c4cccc5ccccc45)c23)C1`, the growth with SK-MEL-2 melanoma is 71.1%; in the assay on EKVX NSCLC, 2.48% (active); with SN12C renal it was 48.4%; with UO-31 renal, 3.34% (active); in the assay with TK-10 renal it was 50.5%; with ACHN renal, 15.7%. The growth in the assay on CAKI-1 renal is 35.1%; with A498 renal, 52.4%; in the assay with MOLT-4 leukemia it was 9.27% (active); in the assay with SR leukemia, 18.2%; in the assay with OVCAR-8 ovarian it was 35.6%; with OVCAR-5 ovarian, 31.1%. The growth with OVCAR-4 ovarian is 54.5%; with SK-OV-3 ovarian it was 67.4%; in the assay on IGROV1 ovarian it was 30.1%; in the assay with OVCAR-3 ovarian it was 39.9%; with HS 578T breast, 21.5%; with NCI/ADR-RES ovarian it was 7.91% (active).
In the case of `COc1ccccc1-n1c(-c2sc(NC(C)=O)nc2C)n[nH]c1=S`, the growth in the assay on SK-MEL-2 melanoma is 106%; in the assay with EKVX NSCLC it was 67.6%; in the assay on SN12C renal it was 101%; in the assay on UO-31 renal, 70.1%; in the assay on TK-10 renal, 130%; with ACHN renal, 108%. Also, the growth in the assay on CAKI-1 renal is 81%; with MOLT-4 leukemia, 92.9%; in the assay on SR leukemia, 79.5%; with OVCAR-8 ovarian, 108%; in the assay with OVCAR-5 ovarian, 109%; in the assay with OVCAR-4 ovarian it was 106%. The growth with SK-OV-3 ovarian is 109%; in the assay with IGROV1 ovarian, 106%; with OVCAR-3 ovarian, 135%; in the assay with HS 578T breast it was 121%; in the assay on NCI/ADR-RES ovarian, 106%.
Consider `O=C1CCn2c1c(O)c1ccccc1c2=O`, for which the growth is 126% with SK-MEL-2 melanoma; 94% with EKVX NSCLC; 108% in the assay on SN12C renal; 96.5% with UO-31 renal; 107% in the assay with TK-10 renal; 111% with ACHN renal. The growth in the assay on CAKI-1 renal was 86.3%; in the assay with CCRF-CEM leukemia, 99.6%; in the assay with MOLT-4 leukemia it was 106%; in the assay with SR leukemia, 95.1%; with OVCAR-8 ovarian, 103%; in the assay with OVCAR-5 ovarian, 114%. Further, the growth in the assay on OVCAR-4 ovarian is 104%; in the assay with SK-OV-3 ovarian, 103%; in the assay with IGROV1 ovarian it was 116%; in the assay with OVCAR-3 ovarian it was 118%; in the assay on HS 578T breast, 93.6%; in the assay with NCI/ADR-RES ovarian, 103%.
For `COc1ccc(-c2cc(-c3ccc(Cl)cc3)nc(SCCCCCCC(=O)NO)n2)cc1OC`, the growth in the assay with SK-MEL-2 melanoma is 89.3%; in the assay with EKVX NSCLC it was 51.6%; in the assay with SN12C renal it was 70.6%; in the assay on UO-31 renal, 20.1%; in the assay with TK-10 renal, 61.1%; with ACHN renal it was 38.1%. Besides, the growth in the assay with CAKI-1 renal was 30.3%; in the assay with MOLT-4 leukemia it was 16.2%; in the assay with SR leukemia, 21.3%; in the assay with RPMI-8226 leukemia it was -9.15% (active); in the assay with OVCAR-8 ovarian, 51.5%; with OVCAR-5 ovarian it was 56.2%. The growth with OVCAR-4 ovarian was 70.5%; with SK-OV-3 ovarian, 58.2%; in the assay with IGROV1 ovarian it was 35.9%; in the assay with OVCAR-3 ovarian, 75.5%; with HS 578T breast, 63.7%; with NCI/ADR-RES ovarian, 20%.
Consider `COc1cccc(CNc2cccc3cn[nH]c23)c1O`, for which the growth was 103% with SK-MEL-2 melanoma; 79.9% with EKVX NSCLC; 91% in the assay with SN12C renal; 60.1% in the assay with UO-31 renal; 92.4% in the assay on TK-10 renal; 98.7% with ACHN renal. For the same compound, the growth was 85.9% in the assay on CAKI-1 renal; 101% with CCRF-CEM leukemia; 98% with MOLT-4 leukemia; 103% in the assay with SR leukemia; 100% in the assay with RPMI-8226 leukemia; 96.5% in the assay on OVCAR-8 ovarian. Further, the growth with OVCAR-5 ovarian is 106%; with OVCAR-4 ovarian, 80.7%; in the assay on SK-OV-3 ovarian it was 101%; in the assay with IGROV1 ovarian, 88.8%; with OVCAR-3 ovarian, 100%; in the assay with NCI/ADR-RES ovarian, 105%.
